Experimental data reported in PubChem BioAssay AID651871 (Sanford-Burnham Center for Chemical Genomics, 2012).

Test system: HL-1
Assay: cardiomyocyte survival under oxidative or metabolic stress – cell-based, panel, H9c2 and HL-1, ATP luminescence, set 2, SAR follow-up (AID 651871);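 also: cells exposed to stressor for 2 h before ATP readout; reference of the scale not given here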
Conditions: H9c2/HL-1 cardiomyocytes, 2-deoxyglucose stress, with 2-deoxyglucose, run 8, at 79 µM (top of the series)

Compound | activity (protection/inhibition) [%]
COc1ccc2c(c1OC)C(=O)N1c3ccccc3C(=O)N(Cc3cccc(Cl)c3Cl)C21 (stereo not drawn) | -9.25
CCOC(=O)c1cccc(NC(=O)CNC(=O)c2cc(-c3cc(OC)c(OC)c(OC)c3)nc3ccccc23)c1 | 74.3
COc1ccc2nc(-c3cc(OC)c(OC)c(OC)c3)cc(C(=O)NCC(=O)Nc3ccc(C(C)=O)cc3)c2c1 | 97.2
